Here are results for 8 compounds from PubChem BioAssay (NCI).

Compounds without any hit were thinned out: in the full panel of roughly 83,000, 20% have a hit.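 The endpoint reported here, percent growth, reads 100 for growth as untreated, 0 for no net growth and -100 for all cells dead.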 Unmarked numbers belong to inactive results. The source made the active and inactive calls. Rule for the calls: active = growth percent below 10; inactive = the rest.

Common to all, as to test: NCI-60 one-dose screen, 48 h (100 = growth as untreated, 0 = no growth, -100 = all killed)
Common to all, as to conditions: 10 µM unless noted

Assay [1] relates to SK-MEL-2 melanoma.
Assay [2] deals with EKVX NSCLC.
Assay [3] has as its system SN12C renal.
The test system of assay [4] is UO-31 renal.
In assay [5] the test system is TK-10 renal.
The test system of assay [6] is ACHN renal.
In assay [7] the test system is CAKI-1 renal.
Assay [8] concerns A498 renal.
In assay [9] the test system is CCRF-CEM leukemia.
Assay [10] concerns MOLT-4 leukemia.
For assay [11], the system named is SR leukemia.
The test system of assay [12] is RPMI-8226 leukemia.
The subject of assay [13] is OVCAR-8 ovarian.
Assay [14] concerns OVCAR-5 ovarian.
Assay [15] has as its system OVCAR-4 ovarian.
The subject of assay [16] is SK-OV-3 ovarian.
Assay [17] concerns OVCAR-3 ovarian.
Assay [18] concerns HS 578T breast.
Assay [19] deals with NCI/ADR-RES ovarian.
The subject of assay [20] is IGROV1 ovarian.

In the case of `NC(=O)c1cc(Br)ccc1NC(=O)/C=C/c1ccccc1`, the growth in assay [1] was 47.7%; in assay [2], 46.4%; in assay [3] it was 48.3%; in assay [4], 37.7%; in assay [5], 98.7%; in assay [6], 64.4%. The growth in assay [7] is 53.2%; in assay [8], 59.7%; in [9] it was 9.57% (active); in assay [10], 36.8%; in assay [11], -10.1% (active); in assay [12], 24.4%. Also, the growth in [13] is 54.4%; in assay [14] it was 49.9%; in assay [15] it was 35.8%; in [16], 31.1%; in assay [17], -12.2% (active); in assay [18], 16.3%. Further, the growth in assay [19] was 11%.
As for `CN(CCCCCl)P(=O)(OCc1ccc([N+](=O)[O-])o1)C(F)(F)c1ccc(CC(=O)NC[C@@H](O)/C=C\[C@@H](O)[C@H](CO)Cc2ccccc2)cc1` (stereo not given in full), the growth in assay [1] is 66.5%; in assay [2] it was 99.3%; in [3] it was 98.8%; in assay [4], 88.9%; in [5] it was 113%; in assay [6], 94%. Also, the growth is 104% in assay [7]; 83.8% in [8]; 70.7% in assay [9]; 93.5% in [10]; 47.7% in [11]; 77.1% in assay [12]. Moreover, the growth was 95.1% in assay [13]; 111% in [14]; 95.2% in assay [15]; 99.4% in assay [20]; 107% in assay [17]; 103% in assay [18]. Further, in assay [19], the growth is 101%.
On to `C#CC(F)(F)[C@]1(O)CC[C@H]2[C@@H]3CCC4=CC(=O)CCC4=C3[C@@H](c3ccc(C4CC4)cc3)C[C@@]21C`, for which the growth was 59.5% in assay [1]; -67.4% (active) in assay [2]; 60.3% in [3]; -84.8% (active) in [4]; 99.8% in assay [5]; 40.4% in assay [6]. Moreover, the growth in assay [7] was -73.3% (active); in [8], -5.83% (active); in assay [9] it was -63% (active); in assay [10] it was -6.54% (active); in assay [11] it was -38.7% (active); in [12], -42.5% (active). In addition, the growth was 24.8% in assay [13]; 9.97% (active) in [14]; 10.9% in [15]; -79.4% (active) in [16]; -73.4% (active) in assay [17]; 33.4% in assay [18]. Further, the growth in [19] was 11%.
On to `CCCCN1CCCn2c1nc1c2c(=O)n(CCC)c(=O)n1CCC`, for which the growth in [1] was 90.1%; in [2] it was 97.2%; in [3], 93.2%; in assay [4], 76.8%; in assay [5] it was 97.1%; in [6], 88.4%. Also, the growth in assay [7] is 89.1%; in assay [8], 80.2%; in assay [9] it was 104%; in assay [10], 103%; in assay [11], 67.1%; in assay [12] it was 110%. For the same compound, the growth was 102% in assay [13]; 101% in assay [15]; 101% in assay [16]; 110% in assay [20]; 94.8% in assay [17]; 96.4% in assay [18]. The growth in assay [19] was 99.8%.
As for `O=C1C=C(O)C(=O)C(CC2=C(O)C(=O)C=C(O)C2=O)=C1O`, the growth in assay [1] is 104%; in assay [2] it was 102%; in assay [3], 97.8%; in assay [4] it was 94.6%; in assay [5], 106%; in assay [6], 97.5%. Further, the growth is 104% in [7]; 86.6% in assay [8]; 115% in [9]; 104% in assay [10]; 103% in assay [11]; 107% in assay [12]. For the same compound, the growth in assay [13] was 105%; in assay [14] it was 91%; in assay [15] it was 101%; in assay [17], 108%; in assay [18], 99.4%; in assay [19] it was 99.6%.
Consider `COc1ccc(C(=O)COc2cccc(/C=C3\CSc4ccccc4C3=O)c2)cc1`, for which the growth in assay [1] was -30.9% (active); in assay [2], 70.7%; in [3], 29.6%; in assay [4] it was 18%; in [5], -5.8% (active); in assay [6] it was -35.8% (active). In addition, the growth is -47.9% (active) in [7]; 85.4% in assay [8]; -62.2% (active) in assay [9]; -65.7% (active) in assay [10]; -65.1% (active) in [11]; -62.4% (active) in assay [12]. Further, the growth in assay [13] is 6.51% (active); in [14] it was 32.4%; in assay [15] it was 84.4%; in assay [16] it was 108%; in assay [17] it was 64.4%; in assay [18], -11.1% (active). The growth in assay [19] is 15.1%.
Take `COc1ccc(C(=O)COc2ccc(/C=C3\COc4ccc(OC)cc4C3=O)cc2)cc1`: the growth is 68.1% in assay [1]; 103% in [2]; 100% in [3]; 85.8% in [4]; 105% in assay [5]; 99.8% in [6]. Further, the growth in assay [7] is 99.1%; in assay [8], 100%; in assay [9] it was 7.46% (active); in assay [10] it was 55.5%; in [11], 2.54% (active); in assay [12] it was -5.51% (active). Besides, the growth is 44.3% in assay [13]; 92.1% in assay [15]; 105% in [16]; 104% in assay [17]; 81.7% in assay [18]; 80.7% in assay [19].
With `COc1cc(C2CC(=O)c3ccccc3N2)cc(OC)c1OC` (stereo not given), the growth in [1] is 74.3%; in assay [2] it was 103%; in assay [3], 92%; in [4], 92.4%; in assay [5] it was 105%; in [6], 102%. In addition, the growth in assay [7] was 93.4%; in assay [8], 83.7%; in [9], 95.5%; in assay [10] it was 97%; in assay [11], 99.6%; in assay [12], 91.3%. In addition, the growth is 94.3% in assay [13]; 103% in assay [14]; 97.4% in [15]; 99% in [20]; 110% in assay [17]; 99.1% in assay [18]. For the same compound, in assay [19], the growth was 101%.
